Hits are enriched below; roughly 4.7% of the tested compounds scored in any of these assays.
ATG4B inh: ATG4B (human) cysteine protease inhibition; Q9Y4P1; ATG4B cleavage of LC3-PLA2, NBD-HPC fluorescence, 1 h; inhibition, % at 8.33 µM; 0.51% of 340,000 active; in the data active = inhibition above about 40%
Target sequence (Q9Y4P1 whole entry, looked up): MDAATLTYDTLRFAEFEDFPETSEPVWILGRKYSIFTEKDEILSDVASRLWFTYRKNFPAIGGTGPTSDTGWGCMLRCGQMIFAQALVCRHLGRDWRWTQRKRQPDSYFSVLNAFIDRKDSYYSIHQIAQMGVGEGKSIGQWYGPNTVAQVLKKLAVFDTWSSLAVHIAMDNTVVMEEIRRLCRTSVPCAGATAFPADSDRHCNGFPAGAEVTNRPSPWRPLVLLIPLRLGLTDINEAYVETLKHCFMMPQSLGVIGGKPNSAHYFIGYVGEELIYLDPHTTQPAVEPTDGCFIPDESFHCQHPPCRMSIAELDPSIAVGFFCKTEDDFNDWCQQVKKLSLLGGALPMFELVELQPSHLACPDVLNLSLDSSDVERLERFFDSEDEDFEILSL
PfHsp90 yeast 2: inhibits growth of yeast expressing Plasmodium falciparum Hsp90. S. cerevisiae expressing PfHsp90, BacTiter-Glo ATP, 48 h; yeast lacking PDR1 and PDR3 efflux regulators. inhibition, % at 9.4 µM. 0.32% of 310,000 active;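 active = every replicate shows inhibition above about 80%, whatever the replicate mean, limit read from the data; inconclusive = mean inhibition reaches the set limit but some replicate falls short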
tim10-1 inh: tim10-1 yeast growth inhibition; 2.2% of 330,000 active; inhibition, % at 20 µM; AID 463190; S. cerevisiae tim10-1 ts strain growth, BacTiter-Glo, 24 h;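 active = inhibition of at least 40%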;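 also: mutant grown at 25 °C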
SKKanGAS inh: inhibitors of SKKanGAS S. pyogenes growth in kanamycin (SK-promoter or general growth effect) | BacTiter-Glo, 6 h | inhibition, % at 7.5 µM | 1.3% of 300,000 active | AID 1662;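 active = mean replicate score, as percent of positive control median, at least 50; inconclusive = mean below 50 but one replicate at or above 50; inactive = mean and every replicate below 50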;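 also: strain carries kanamycin resistance gene driven by streptokinase promoter and grows in 40 µg/ml kanamycin; loss of luminescence reflects streptokinase promoter inhibition or plain growth inhibition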
tim23-1 inh: growth inhibitors of tim23-1 mutant yeast. S. cerevisiae tim23-1 growth, BacTiter-Glo luminescence, 24 h. inhibition, % at 20 µM. 1.3% of 330,000 active;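 active = growth inhibition of the mutant yeast at or above 50%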;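 also: temperature-sensitive mutant grown at 25 °C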
TIM10 inh: inhibits growth of TIM10 yeast strain; S. cerevisiae TIM10 strain growth, BacTiter-Glo luminescence, 24 h; 1.4% of 330,000 active; inhibition, % at 10 µM;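 active = inhibition of 40% or more at the single tested concentration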;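 also: wild-type TIM10 isogenic control strain grown at permissive 25 °C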
tim10-1 conf: confirmation of tim10-1 mutant yeast growth inhibitors. shares compounds with tim10-1 inh. S. cerevisiae tim10-1 ts strain growth, BacTiter-Glo, 24 h. inhibition, % at 20 µM. 56% of 7,400 active. AID 463213;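 active = inhibition of yeast growth at or above a set limit in either of two repeat tests at 20 µM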;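 also: tim10-1 mutant grown at permissive 25 °C to find synthetic lethal compounds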
Of the large screens only hits and unclear results are named; the others gave an inactive call (follow-up assays come after a bar, where shown).

Cc1ccc(-c2ccc(/C=N/NC(N)=S)o2)cc1	tim10-1 inh 41.8 | tim10-1 conf inactive
CCOc1ccc2nc(NC(=O)c3cccnc3)sc2c1	none
COc1ccc(C#Cc2c(-c3ccsc3)oc3ccc(N4CCOCC4)cc23)cc1	none
CCOC(=O)/C(=C\c1ccc([N+](=O)[O-])o1)NC(=O)c1ccccc1	tim10-1 inh 47 | tim10-1 conf 42
NC[C@H](Cc1ccccc1)NCCCCC1CCCCC1	none (no result: SKKanGAS inh)
Cc1cc(NCCC(C)C)n2nc(C)c(-c3ccccc3)c2n1	tim10-1 inh 45 | tim10-1 conf inactive
COc1ccc(C(CNC(=O)c2ccc(N3CCCC3=O)cc2)N2CCCC2)cc1 (stereo not given)	none (no result: SKKanGAS inh)
CC(C)(C)OC(=O)N[C@@H](Cc1ccccc1)c1nnc(S(=O)(=O)Cc2cccc(F)c2)o1	tim10-1 inh 59, SKKanGAS inh inconclusive (no result: PfHsp90 yeast 2) | tim10-1 conf 50
CCN(CC)S(=O)(=O)c1ccc(N2CCCC2)c(NS(=O)(=O)c2ccc(F)cc2)c1	tim10-1 inh 40.2 | tim10-1 conf inactive
Fc1ccc(-c2csc(=S)[nH]2)cc1	none
C=C(C)CNC(=S)N=Nc1c(O)[nH]c2ccc([N+](=O)[O-])cc12	tim10-1 inh 42 | tim10-1 conf inactive
Cc1ccc(NC(=O)C2CCCC2)cc1S(=O)(=O)N1CCOCC1	none (no result: SKKanGAS inh)
COc1ccc(S(=O)(=O)N2CCOC23CCN(S(=O)(=O)c2ccc(F)cc2)CC3)cc1	tim10-1 inh 47.0 | tim10-1 conf inactive
CCC1=Nc2cc(C(=O)NCc3ccco3)ccc2Sc2ccccc21	none
O=C(NC1CCCC1)c1ccc(Cl)s1	none
O=C(Cc1ccccc1[N+](=O)[O-])NC1CC1	none
CCCCCCC(C)NC(=S)Nc1cc(S(=O)(=O)N(C)C)ccc1C (stereo not given)	tim10-1 inh 40.8 (no result: PfHsp90 yeast 2) | tim10-1 conf inactive
COc1cccc(NC(=S)Nc2cccc3ccccc23)c1	tim10-1 inh 55 | tim10-1 conf inactive
CCOC(=O)/C(=C/c1ccc(Cl)cc1)NC(=O)c1ccco1	tim10-1 inh 40 | tim10-1 conf inactive
COc1ccc2cc3cc(C(=O)N4CCCC(C)C4)oc3nc2c1 (stereo not given)	tim10-1 inh 44.8 | tim10-1 conf inactive
COc1ccc(OC)c(NC(=O)Nc2ccc3c(c2)OCO3)c1	tim10-1 inh 40 | tim10-1 conf inactive
O=C1NC(NS(=O)(=O)c2ccccc2)(C(F)(F)F)C(=O)N1c1ccc(F)cc1 (stereo not given)	none
Cc1cc(C(F)F)n2nc(C(=O)Nc3ccc(F)cc3F)nc2n1	none
CCN(CC)c1ccc(-c2nnc(SCC(=O)Nc3ccccc3C#N)n2-c2ccccc2)cc1	tim10-1 inh 42 | tim10-1 conf inactive
CCc1nc(SCC(=O)Nc2ccccc2C(=O)OC)n[nH]1	none
COC(=O)C1=C(C)N(c2cccc(Cl)c2)C(=O)C1	tim10-1 inh 52.2 | tim10-1 conf 33.6
O=C(NC1CCCc2ccccc21)C1CCN(S(=O)(=O)c2ccccc2)CC1 (stereo not given)	tim10-1 inh 40.1 | tim10-1 conf inactive
OC(COCc1ccccc1F)CN1CCCCC1 (stereo not given)	none
CN(C)C(=O)Nc1ccccc1CC[N+](=O)[O-]	none
Cc1cc(OCCOc2cccc3cccnc23)cc(C)c1Cl	tim10-1 inh 41 | tim10-1 conf inactive
CCc1ccc(-c2cc(C)no2)cc1S(=O)(=O)NCc1ccccc1OC	tim10-1 inh 41 | tim10-1 conf inactive
O=C(CSc1nc2nc3c(cc2c(=O)n1-c1ccccc1)CCCC3)Nc1cccc2ccccc12	tim10-1 inh 43 | tim10-1 conf inactive
Cc1ccc(C(=O)c2no[n+]([O-])c2C(=O)c2ccc(C)cc2)cc1	PfHsp90 yeast 2 128, tim10-1 inh 44 | tim10-1 conf 60
Cc1onc(-c2ccc3c(c2)OCO3)c1-c1ccc2[nH]ccc2c1	tim10-1 inh 53.8 | tim10-1 conf 39.5

Screening results (PubChem)
